Sampled rows, rich in hits. Any-hit rate of the full collection: about 2.4%.
D2 antagonist: HTS Assay for Allosteric Antagonists of the Human D2 Dopamine Receptor: Primary Screen for Antagonists | HEK293 TREx D2 cells, calcium flux, dopamine EC80 | inhibition, % at 10 µM | actives 2% (n = 340,000); in the data active = inhibition above about 30%; inactive = below that, where a call was filed
Target sequence (P14416 whole entry, looked up): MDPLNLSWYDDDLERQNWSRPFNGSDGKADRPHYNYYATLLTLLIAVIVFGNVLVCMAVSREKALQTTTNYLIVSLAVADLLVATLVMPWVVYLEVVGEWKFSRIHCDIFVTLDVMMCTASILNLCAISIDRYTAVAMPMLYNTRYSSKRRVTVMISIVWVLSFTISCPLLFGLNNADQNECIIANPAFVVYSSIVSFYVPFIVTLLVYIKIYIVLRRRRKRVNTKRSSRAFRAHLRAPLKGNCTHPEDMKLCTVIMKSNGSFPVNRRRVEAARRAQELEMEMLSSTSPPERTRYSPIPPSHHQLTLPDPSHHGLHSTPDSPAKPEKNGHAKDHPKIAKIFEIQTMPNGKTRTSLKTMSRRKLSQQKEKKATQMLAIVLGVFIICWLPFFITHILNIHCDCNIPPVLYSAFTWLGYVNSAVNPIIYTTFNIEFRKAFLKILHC
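In this primary screen, negative modulation is detected by tracking calcium flux after an EC80 dopamine challenge in inducible HEK293 T-REx D2 cells preexposed to test compound for 180 s.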
D2 PAM-1: HTS Assay for Positive Allosteric Modulators of the Human D2 Dopamine Receptor: Primary Screen for Potentiators; D(2) dopamine receptor (Homo sapiens), P14416; AID 485347, 2010; actives 0.34% (n = 340,000); potentiation, % at 10 µM; HEK293 T-REx D2, calcium flux, EC20 dopamine potentiation;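 active = potentiation over 3 SD above the plate norm, cut at about 30% in these data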
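Using a no-wash calcium dye in inducible, force-coupled HEK293 Trex cells expressing D2, we tracked fluorescence each second for 180 s after compound, then for 180 s after EC20 dopamine to detect augmented signalling.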
D2 PAM-2: Beta-Arrestin HTS for Positive Allosteric Modulators of the Human D2 Dopamine Receptor: Potentiators | D(2) dopamine receptor (Homo sapiens), P14416 | DiscoveRx D2 beta-arrestin cells, luminescence, 90 min; 100% = 57 uM dopamine signal | potentiation, % (concentration not given with the values) | actives 0.23% (n = 360,000) | AID 624464, 2012; in the data active = potentiation above about 50%; inconclusive = mostly about 30% to 49%
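D2 cells co-treated with compound plus 50 nM dopamine (EC20) for 90 min at 37 deg C to detect potentiation. Beta-arrestin recruitment was read as enzyme-fragment luminescence after 1 h at ambient temperature. Full response was set by 57 uM dopamine.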
D2 ag-1: HTS Assay for Allosteric Agonists of the Human D2 Dopamine Receptor: Primary Screen for Agonists; activation, % at 2 µM; D(2) dopamine receptor (Homo sapiens), P14416; actives 0.53% (n = 340,000); HEK293 T-REx D2 cells, calcium flux agonist mode;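 active = activation over 3 SD above normal in the single-dose calcium agonist read, cut at about 30% in these data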
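Tetracycline-induced HEK293 T-REx cells with force-coupled D2 receptor, plated overnight at 30 C, loaded with no-wash calcium dye. After a 10 s baseline, compound was pin-added and calcium flux read kinetically for 180 s; calcium rises flagged agonists.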
D2 ag-2: Beta-Arrestin HTS for Positive Allosteric Modulators of the Human D2 Dopamine Receptor: Agonists | D(2) dopamine receptor (Homo sapiens), P14416 | DiscoveRx PathHunter D2 beta-arrestin, luminescence, 90 min; 100% = 57 uM dopamine signal | activation, % (concentration not given with the values) | actives 0.084% (n = 360,000); in the data active = activation above about 40%; inconclusive = between about 15% and that limit
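DiscoveRx PathHunter D2 beta-arrestin cells (2,100/well) attached overnight, then compound-stimulated 90 min at 37 C in HBSS/10 mM HEPES/0.1% Tween-20 buffer; beta-galactosidase complementation read by luminescence after 1 h at ambient temperature. Dopamine 57 uM final (EC100) as control.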
Hits are given with their value; 0 = inactive; ? = inconclusive; - = no result shown; ! = repeats disagree.

SMILES	D2 antagonist	D2 PAM-1	D2 PAM-2	D2 ag-1	D2 ag-2
COc1ccccc1C(=O)NCC(=O)N1CC=C(c2ccccc2)CC1	30	0	0	0	0
Cc1ccccc1Cn1cnc2c(NS(C)(=O)=O)c(C)c(C)cc21	35	0	0	0	0
Cc1ccc(CN2C(=O)CCC2C(=O)NCCN2CCN(c3cccc(Cl)c3)CC2)cc1 (stereo unspecified)	43.8	0	0	0	0
COc1ccc(NS(=O)(=O)c2ccc(C)c(C(=O)NCC(c3ccco3)N(C)C)c2)cc1 (stereo unspecified)	0	0	0	0	0
COCc1nnc(NC(=O)C2CC(=O)N(CCc3ccc(F)cc3)C2)s1 (stereo unspecified)	30	0	0	0	0
Cc1ccc(NC(=O)NC(=O)N(C(C)C)S(=O)(=O)c2ccc(C)cc2)cc1	44	0	0	0	0
CCOC(=O)N1CCc2c(sc3c2c(=O)n(CCc2ccccc2)c(=O)n3CC(=O)Nc2ccc(C)cc2)C1	-	0	-	-	-
O=C(O)c1ccccc1S(=O)(=O)Cc1ccccc1	36	0	0	0	0
Cc1ncc(C(=O)O)c(C(=O)O)c1N	0	35	0	0	0
Cc1ccc2c(=O)c(C(=O)c3cccc(Cl)c3)cn(CC(=O)Nc3ccccc3C(F)(F)F)c2n1	-	0	-	0	-
CSc1ccc(/C=N\Nc2nncn2N)cc1	0	0	0	0	43
O=C(NCc1ccccc1Cl)c1ccc(Nc2nc3ccccc3n3nnnc23)cc1	-	0	-	0	-
Cc1cccc(NC(=S)NC2CC3CCCC(C2)N3Cc2ccccc2)c1C (stereo unspecified)	104.6	0	0	0	0
O=S(=O)(c1ccc(Cl)cc1)N1CCc2ccccc21	0	0	0	0	0
FC(F)(F)Oc1ccccc1C(c1nnnn1-c1ccc2c(c1)OCCO2)N1CCN(C/C=C/c2ccccc2)CC1 (stereo unspecified)	-	-	0	-	0
Cn1c(CCN2CCCCC2)nc2cc(NS(=O)(=O)c3ccc(Cl)cc3)ccc21	0	0	0	0	0
CCCSCCCNC(=O)C1CCCN(c2nn3cc(-c4ccc(OC)cc4)nc3s2)C1 (stereo unspecified)	-	0	-	0	-
CC(=O)c1ccc(NC(=O)COc2ccccc2-c2nc(C)no2)cc1	-	0	-	0	-
COc1ccc(C(=O)NNC(=O)c2ccc(C(C)(C)C)cc2)cc1	0	-	0	0	0
CCN(CC)S(=O)(=O)c1ccc2c(c1)N(CC(=O)NCCCN1CCN(c3cc(Cl)ccc3C)CC1)C(=O)CO2	-	0	-	-	-
O=C(COC(=O)C1=NN(c2ccccc2)C(=O)CC1)NCc1ccccc1Cl	32	0	0	0	0
O=C1C(NS(=O)(=O)c2cccs2)=C(N2CCN(Cc3ccccc3)CC2)C(=O)c2ccccc21	39	0	0	0	0
NC(=O)c1ccsc1NC(=O)CN1C(=O)NC2(CCCCC2)C1=O	0	0	0	0	0
CCCN(CCC)CCCNC(=O)c1ccc2c(c1)N(CC)C(=O)c1ccccc1S2=O (stereo unspecified)	107	0	0	0	0
CC1=C(C(=O)NCc2ccc(Cl)cc2)C2(CCCCCC2)OC1=O	-	0	-	0	-
SMILES	D2 antagonist	D2 PAM-1	D2 PAM-2	D2 ag-1	D2 ag-2
Cn1nc(C(C)(C)C)cc1C(=O)N1CCCCC1c1cc(C(=O)Nc2ccc3c(c2)OCO3)no1 (stereo unspecified)	-	-	0	-	0
OCCC1CN(CCCc2ccccc2)CCN1CCc1ccccc1 (stereo unspecified)	0	0	0	0	0
CC(C)C(NC(=O)c1ccco1)C(=O)NCC(c1ccco1)N(C)C (stereo unspecified)	0	33.3	0	0	0
COc1ccccc1NC(=S)NC(=O)Cc1ccc(Cl)cc1	52	0	0	0	0
CCN1CCN(c2nc(Nc3ccc(C)c(C)c3)nc(N)c2[N+](=O)[O-])CC1	51.5	0	0	0	0
CN(CCNC(=O)c1ccc(/C=N/O)nc1)Cc1ccccc1	61	0	0	0	0
O=C(C1=C(Nc2ccccc2)c2ccccc2S(=O)(=O)N1)c1ccccc1	39.7	0	0	0	0
CC(C(=O)N1CCc2ccccc21)N(C)CC(=O)Nc1cccc(F)c1 (stereo unspecified)	39	0	0	0	0
CCCCC(CC)CNC(=O)CN(C)S(=O)(=O)c1ccc2c(c1)c(=O)n(C)c(=O)n2C (stereo unspecified)	-	-	-	0	-
Cc1cc(C)c(NC(=O)CN(C)C(=O)c2ccc(OCc3ccccc3)cc2)c(C)c1	0	0	0	0	0
COc1ccccc1CNC(=O)CCNS(=O)(=O)c1ccc2c(c1)oc(=O)n2C	67.0	0	0	0	0
CCn1c(=O)cc(OCC(=O)Nc2cc(OC)c(OC)c(OC)c2)c2ccccc21	-	0	-	0	-
COc1ccc2c(C#N)c3ccccn3c2c1	0	0	70	0	0
O=C(Cn1c(-c2cccs2)cc2cc(F)ccc21)N1CCN(c2ccccc2)CC1	-	0	-	0	-
COc1ccc(NC(=O)CN2CCN(c3ccccc3F)CC2)c(OC)c1	-	0	-	-	-
O=C(Oc1cccc2ccccc12)c1ccncc1	34	0	0	0	0
CCC(C)NC(=O)COC(=O)c1cc([N+](=O)[O-])ccc1Sc1nc(C)cs1 (stereo unspecified)	0	0	51	0	0
O=C(NC1CC1)c1cc2c(s1)-c1ccccc1OC2	34.1	0	0	0	0
O=c1[nH]c(/C=C/c2ccc([N+](=O)[O-])cc2)c([N+](=O)[O-])c(=O)[nH]1	0	0	52	0	?
Cc1nc(N2CCN(Cc3ccc4c(c3)OCO4)CC2)c2cc(-c3ccccc3)sc2n1	0	0	0	0	0
COc1cccc(/C=C/C(=O)Nc2ccc3c(c2)OCCO3)c1OC	69	0	0	0	0
C=C(C)[C@@H]1CC[C@]2(C(=O)O)CC[C@]3(C)[C@H](CC[C@@H]4[C@@]5(C)CC[C@H](O)C(C)(C)[C@@H]5CC[C@]43C)[C@@H]12	36	0	0	0	0
COc1ccc(N2CCN(C(=O)COC(=O)c3cccc(S(=O)(=O)Nc4cccc(C)c4)c3)CC2)cc1	40	0	0	0	0
CCOc1ccc(CCNCc2c(C(=O)O)c(C)n(Cc3ccccc3F)c2C)cc1	-	0	-	0	-

Screening data (PubChem)
